# Screens: PubChem, National Center for Advancing Translational Sciences (NCATS)
# Shown are actives, neighbours in structure and some others; about 7.7% of the full set was active somewhere.
# FBPA Giardia inh: Giardia lamblia aldolase inhibition | A8B2U2 | Potency, µM (series often up to 59.6 µM), usual class: inhibitors | actives 0.71% (n = 290,000) | purified Giardia FBPA; further: nearly all actives have a fitted effect of over 55% in size
# Target sequence (A8B2U2 whole entry, looked up): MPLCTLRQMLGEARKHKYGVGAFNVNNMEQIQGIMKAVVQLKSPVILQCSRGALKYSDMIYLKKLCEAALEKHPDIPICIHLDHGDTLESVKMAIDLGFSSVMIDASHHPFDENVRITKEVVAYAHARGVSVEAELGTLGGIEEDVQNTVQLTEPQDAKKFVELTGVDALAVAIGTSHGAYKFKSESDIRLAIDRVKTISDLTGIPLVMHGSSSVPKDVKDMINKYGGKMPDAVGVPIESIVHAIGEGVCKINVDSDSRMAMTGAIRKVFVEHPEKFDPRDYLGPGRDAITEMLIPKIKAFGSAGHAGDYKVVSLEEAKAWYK
#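 40 nM FBPA preincubated 10 min at RT with compound (up to 57.5 uM final), then substrate plus GAPDH/TPI/NAD/arsenate coupling and diaphorase/resazurin added. Fluorescence read after 20 min at RT, 525/598 nm.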
# Tb PYK inh: blocks Trypanosoma brucei pyruvate kinase | Q57TT1 | TbPYK enzyme, Kinase-Glo Plus ATP luminescence, 45 min | Potency, µM (doses to about 76.8 µM), hits mostly inhibitors | actives 0.12% (n = 410,000) | AID 624173; further: nearly all actives have a fitted effect of over 50% in size
#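 Glycolytic pyruvate kinase of T. brucei was incubated with substrate, test compound and 130 uM ADP for 45 minutes at room temperature. Luminescent Kinase-Glo Plus signal was measured after 10 minutes.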
# HCMV inh: inhibitors of human cytomegalovirus; HFF cells, HCMV-luciferase reporter, 72 h; hits give low values; activity change, negative = inhibition, % at 57.5 µM; actives 4.5% (n = 410,000); in the data active means activity change below about -60%; inconclusive means no clear call, values can overlap the other calls; inactive means above about -39%
#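 Human foreskin fibroblasts infected with luciferase-reporter HCMV at MOI 1 PFU/cell, compounds at two doses. Luciferase measured 72 h post infection; normalized to buffer-only basal and Salinomycin (10uM) controls.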
# Sm TGR block: blocks Schistosoma mansoni thioredoxin glutathione reductase; Q962Y6; purified TGR, DTNB reduction, TNB absorbance 405 nm; Potency, µM (doses to about 114 µM), actives largely listed as inhibitors; actives 3% (n = 360,000); AID 485364; further: nearly all actives have a fitted effect of over 60% in size
#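 First, TGR (20 nM dispensed) and NADPH were mixed with compound. Second, a 15 min room-temperature incubation followed. Third, further NADPH and then DTNB were added to start the reaction. Finally, TNB absorbance was monitored kinetically.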
# FMDV inh: blocks foot and mouth disease virus | FMDV antiviral cell-based qHTS | Potency, µM (doses to about 57.9 µM), most hits filed as inhibitors | actives 1.2% (n = 410,000) | AID 1159524; calls by dose curve; tested in HEK293T cells; further: read-out not given here; nearly all actives have a fitted effect of over 45% in size
# RE007 growth inh: less growth of the S. pombe RE007 Vpr strain | S. pombe RE007 Vpr strain, BacTiter-Glo ATP luminescence, 24 h | Potency, µM (doses to about 92.2 µM), actives largely listed as inhibitors | AID 651644 | actives 0.21% (n = 360,000); active means well fitted falling curve with a large enough effect; inconclusive means small, poorly fitted or top-dose-only effect; inactive means no such curve, though single readings can be large or run the other way; further: nearly all actives have a fitted effect of over 50% in size
#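 Fission yeast RE007 carrying one integrated HIV-1 vpr copy, seeded at OD 0.01 in PMG+AL medium with 23 nL pinned compound. Grown 24 h at 30 degrees; viability read by BacTiter-Glo luminescence after 5 min.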
# Numbers stand for hits; i = inactive; ? = inconclusive; nt = no result given; [ ] = dose if it differs, or a comment. Unless noted, the call rests on the fitted dose curve; in most records, active means well fitted curve in the direction sought with a large enough effect; inconclusive means small, poorly fitted or top-dose-only effect, or another doubt; inactive means no such curve, though single readings can be large; an effect the other way counts as inactive or inconclusive.
SMILES,FBPA Giardia inh,Tb PYK inh,HCMV inh,Sm TGR block,FMDV inh,RE007 growth inh
COCCc1nn2c(=O)cc(COC(=O)c3ccc(Br)cc3)nc2s1,nt,i,i,89µM,i,nt
O=C(NCC(c1ccco1)N1CCOCC1)c1cccc([N+](=O)[O-])c1 (stereo not given),i,i,i,i,i,i
Cc1nc2ccccc2n1-c1ccccc1,i,i,i,i,i,i
COc1ccc([C@@H](C)C(=O)c2ccc(O)cc2O)cc1,i,nt,nt,nt,i,nt
CCCOc1cccc(C2c3c(oc4ccc(F)cc4c3=O)C(=O)N2CCc2ccc(OC)cc2)c1 (stereo not given),nt,i,i,i,i,nt
CCCc1nn2c(=O)cc(COC(=O)c3ccc(NC(=O)c4cccs4)cc3)nc2s1,nt,i,-96,i,i,nt
O=C(CSc1nnc2c(n1)[nH]c1ccc(F)cc12)NCc1ccc(F)cc1,i,i,i,i,i,i
CCc1ccc(OC(C)C(=O)N2CCC(c3nc4ccccc4s3)CC2)cc1 (stereo not given),nt,i,i,i,?,nt
Cc1ccc(OCCn2cncn2)c([N+](=O)[O-])c1,i,i,i,i,i,i
CCc1ccc(/C=C2\SC(=S)N(CCCC(=O)Nc3cc(C)on3)C2=O)cc1,nt,i,?,nt,16µM,i
CC(C)C[C@@H](CN1CCCC1CN1C(=S)NC[C@@H]1Cc1ccccc1)N1C[C@H](Cc2ccc(O)cc2)N(CC2CCCCC2)C1=S (stereo not given in full),nt,i,-73,nt,i,i
CC(C(=O)Nc1sc2c(c1C(=O)NCC1CCCO1)CCC2)N1C(=O)c2ccccc2C1=O (stereo not given),i,i,-100.2,i,i,i
O=C(O)c1sc(C(=O)O)c(-c2ccccc2)c1-c1ccccc1,nt,i,i,nt,i,i
Cc1ccccc1C(=O)Nc1nnc(S(=O)(=O)N2CCCc3ccccc32)s1,nt,i,i,i,i,nt
CCCCC/C=C\C/C=C\C/C=C\CCCCC(=O)O,i,i,i,28µM,i,i[18.4 µM]
CN(C)c1ncc2nc(-c3cc(F)cc(F)c3)c(=O)n(-c3ccccc3)c2n1,i,nt,nt,nt,i,nt
CCc1ccccc1NC(=O)CN(C)C(=O)Cn1ncc(Cl)c(Cl)c1=O,i,i,-99,?,35µM,i
O=C(O)/C=C(/CC(=O)O)C(=O)O,nt,i,nt,nt,nt,nt
COc1ccc(C(=O)NC(=S)Nc2nnn(C)n2)cc1,1.8µM,i,i,i,i,nt
O=C(Cn1ncc(Cl)c(Cl)c1=O)NC(=O)NC1CCCCC1,nt,i,-94,nt,35µM,i
CN(C)CCNc1oc(COc2ccc(Cl)cc2)nc1C#N,i,i,i,28µM,i,i
O=C(COC(=O)/C=C/c1ccco1)NCc1ccc(Cl)cc1,nt,i,i,18µM,i,i
Cc1cccc(OCC(=O)Nc2nnc(S(=O)(=O)N3CCc4ccccc43)s2)c1,nt,i,i,i,i,nt
O=c1n(Cc2ccc(F)cc2)c2ccccc2c2nc(-c3ccccc3)nn12,nt,i,i,i,i,nt
O=C(COC(=O)c1ccc(F)c([N+](=O)[O-])c1)NC(=O)NCc1ccccc1,nt,i,i,nt,31.6µM,i
C#CC(=O)N(c1ccc(OC)cc1OC)C(C(=O)NC1CCCC1)c1cccs1 (stereo not given),i,i,-99,1.6µM,?,i
COC(=O)/C=C/c1ccc(C(=O)NCC(=O)N[C@@H](CCC(=O)OC)C(=O)N[C@@H](CC(C)C)C(N)=O)cc1,i,nt,nt,nt,i,nt
Cc1cccc(C(=O)NCC(=O)OCC(=O)c2cc(C)n(CC3CCCO3)c2C)c1 (stereo not given),i,i,i,i,i,i
